From PubChem BioAssay (NCATS)
Results filed as inconclusive are left out. The source made the active and inactive calls. The call rests on the fitted dose curve; in most records, active means well fitted curve in the direction sought with a large enough effect; inconclusive means small, poorly fitted or top-dose-only effect, or another doubt; inactive means no such curve, though single readings can be large; an effect the other way counts as inactive or inconclusive.

Columns and labels:
[1] = Cellular Toxicity (caspase-3) Mesangial (AID 660); settings: mesangial cells, normalized: DMSO 0%, 100 µM tamoxifen 100%; at 91.7 µM (top of the series);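 further: cells exposed to compound for 16 h before the caspase read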
In short: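 Human renal glomerular mesangial cells (1000/well) were treated with compounds for 16 h at 37 °C in complete medium, then caspase 3/7 activity was read by Caspase-Glo luminescence. Data were normalized to DMSO and 100 uM tamoxifen; AC50 from Hill fits.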

[2] = Cellular Toxicity (caspase-3) SK-N-SH (AID 661);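 further: 0% = DMSO basal and 100% = 10 µM staurosporine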
In short: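 SK-N-SH human neuroblastoma cells (1500/well) were treated with compounds for 16 hr at 37 °C in complete medium; caspase 3/7 activity was read by Caspase-Glo luminescence. AC50 came from Hill fits of data normalized to DMSO and 10 uM staurosporine.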

[3] = Cellular Toxicity (caspase-3) H-4-II-E (AID 663); settings: H-4-II-E rat hepatoma, scaled: DMSO 0%, 100 µM tamoxifen 100%; at 92.2 µM (top of the series);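 further: cells exposed to compound for 16 hr before readout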
In short: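 Luminescence from caspase-cleaved aminoluciferin substrate, read 20 min after reagent addition, reports caspase 3/7 activation in rat H-4-II-E cells after 16 hr compound exposure. Normalized to DMSO (basal) and 100 uM tamoxifen (100%); AC50 from Hill fits.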

[4] = Cellular Toxicity (caspase-3) Hek293 (AID 664); settings: HEK293 caspase-3 activation, DMSO = 0%, 100 µM tamoxifen = 100%; at 92.2 µM (top of the series);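 further: cells exposed to compound for 16 h at 37 °C before readout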
In short: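 HEK293 cells were exposed to compounds in complete medium for 16 hr at 37 °C, then caspase-3/7 activity was read by Caspase-Glo 3/7 luminescence after 20 min at room temperature. Data normalized to DMSO and 100 uM tamoxifen; AC50 from Hill fits.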

[5] = Cellular Toxicity (caspase-3) N2a (AID 665);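 further: compound exposure lasted 16 h at 37 °C before readout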
In short: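 Mouse N2a neuroblastoma cells (1500/well) were treated with compounds for 16 h at 37 °C, then caspase-3/7 activity was read by Caspase-Glo luminescence after 1 h at room temperature. Data were normalized to DMSO and 10 uM staurosporine; AC50 from Hill fits.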

[6] = Cellular Toxicity (caspase-3) NIH 3T3 (AID 666);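 further: 0% = DMSO basal and 100% = 100 µM tamoxifen stimulation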
In short: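 Mouse NIH 3T3 fibroblasts (1000 cells/well) were treated with compound for 16 hr at 37°C in complete medium; caspase-3/7 activity was read by Caspase-Glo luminescence. Normalized to DMSO and 100 uM tamoxifen; AC50 from Hill fits.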

[7] = Cellular Toxicity (caspase-3) Renal Proximal Tubule (AID 667); settings: Potency: caspase-3 activation;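 further: cells exposed to compound for 16 hours at 37 °C before detection; 0% = DMSO basal and 100% = 10 µM staurosporine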
In short: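 Caspase-Glo 3/7 read-out, rat primary kidney proximal tubule cells. Compound exposure 16 h, 37 °C; detection after 1 h at RT. Activity scaled to DMSO and 10 uM staurosporine.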

[8] = biological target: Cytochrome P450 3A4 (Homo sapiens) (UniProt P08684); assay: qHTS Assay for Inhibitors and Substrates of Cytochrome P450 3A4 (AID 884); further: on the % scale 0 is the no-effect control and ±100 the full control effect; nearly all actives have a fitted effect of over 50% in size
In short: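 20 nM human CYP3A4 with 25 uM Luciferin-PPXE (at KM) in 200 mM KPO4, preincubated 10 min with compound; NADPH regeneration started a 60 min RT reaction. Luciferin detected by luminescence, normalized to 57 uM ketoconazole as full inhibition.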

[9] = Cell Viability - LYMP2-001 (AID 921);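 further: 0% = DMSO only and full inhibition = tetraoctylammonium bromide control wells; nearly all actives have a fitted effect of over 70% in size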
In short: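 A lymphoblastoid cell line of human origin was treated with library compounds across a concentration series for 24 hours, and viable cell number was estimated from ATP-driven luciferase light output. Hill modeling gave AC50.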

[10] = MultiTox-Fluor Cytotoxicity Assay - LYMP1-001 - Dead Cells (AID 946);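 further: 0% = DMSO and 100% = tetraoctylammonium bromide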
In short: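 LYMP1-001 lymphoblastoid cells (2500/well) treated 16 h at 37 C. Dead-cell protease cleavage of bis-AAF-R110 read at Ex/Em 485/520. Normalized to DMSO and 15 uM tetraoctylammonium bromide; AC50 from Hill fits.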

[11] = MultiTox-Fluor Cytotoxicity Assay - LYMP1-001 - Live Cells (AID 947);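 further: 0% = DMSO only and full inhibition = tetraoctylammonium bromide control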
[12] = Cell Viability - LYMP1-002 - Assay at 16 hr (AID 948);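 further: 0% = DMSO alone and full effect = 92 µM tetraoctylammonium bromide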
In short: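 In this qHTS, lymphoblastoid LYMP1-002 cells (human) receive compounds for 16 hr at 37 C. Viability is taken from CellTiter-Glo ATP luminescence, and AC50 derives from standard Hill fits.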

[13] = MultiTox-Fluor Cytotoxicity Assay - LYMP1-002 - Live Cells (AID 955); further: on the % scale 0 is the no-effect control and ±100 the full control effect
In short: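 Human lymphoblastoid LYMP1-002 cells, 2500/well in complete medium, rested 5 hr at 37 C, then exposed to compounds for 16 hr at 37 C. Live-cell protease cleavage of GF-AFC read by fluorescence (Ex/Em 405/510) after 60 min at room temperature; AC50 from Hill fits.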

[14] = MultiTox-Fluor Cytotoxicity Assay - LYMP1-002 - Dead Cells (AID 960);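 further: 0% = DMSO and 100% = tetraoctylammonium bromide; nearly all actives have a fitted effect of over 60% in size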
In short: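 Human lymphoblastoid cells (LYMP1-002), 2500/well in complete medium, were exposed to compounds for 16 hr at 37 C. Dead-cell protease activity was read as bis-AAF-R110 fluorescence (Ex/Em 485/520), normalized to DMSO and 15 uM tetraoctylammonium bromide; AC50 from Hill fits.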

[15] = MultiTox-Fluor Cytotoxicity Assay - LYMP1-003 - Dead Cells (AID 961);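 further: 0% = DMSO and 100% = tetraoctylammonium bromide; nearly all actives have a fitted effect of over 70% in size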
In short: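 LYMP1-003 human lymphoblastoid cells (2500/well) exposed to compound 16 h at 37 C in complete medium; dead-cell protease read with bis-AAF-R110 fluorescence (Ex/Em 485/520) after 60 min at room temperature. Normalized to DMSO and 15 uM tetraoctylammonium bromide; AC50 from Hill fit.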

[16] = MultiTox-Fluor Cytotoxicity Assay - LYMP1-003 - Live Cells (AID 962);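 further: 0% = DMSO only and full loss = 92 µM tetraoctylammonium bromide; cytotoxic hits lower the live-cell protease signal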
In short: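 LYMP1-003 human lymphoblastoid cells (2500/well) in complete medium were preincubated 5 hr at 37 C, then exposed to compounds for 16 hr at 37 C. Live-cell protease cleavage of GF-AFC read by fluorescence (Ex/Em 405/510); AC50 from Hill fits.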

[17] = Cell Viability - LYMP1-003 - Assay at 24 hr (AID 963);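 further: plate controls were DMSO only for no effect and tetraoctylammonium bromide positive control for full effect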
In short: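 Human lymphoblastoid LYMP1-003 cells (2500/well) were rested 5 hr at 37 C, then exposed to compounds in complete medium for 24 hr at 37 C. Cellular ATP was quantified by CellTiter-Glo luminescence, and AC50 values came from Hill fits of concentration-response data.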

[18] = Cell Viability - LYMP1-003 - Assay at 40 hr (AID 964); further: on the % scale 0 is the no-effect control and ±100 the full control effect; nearly all actives have a fitted effect of over 60% in size
In short: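 Human lymphoblastoid LYMP1-003 cells, 2500/well in complete medium, rested 5 hr at 37 C, then exposed to compounds for 40 hr at 37 C. Viability read as intracellular ATP by CellTiter-Glo luminescence; AC50 from Hill fits of concentration-response data.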

[19] = Cell Viability - LYMP2-003 (AID 965);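 further: cells exposed to compounds for 24 h before reading; 0% = DMSO only and full effect = 92 µM tetraoctylammonium bromide; nearly all actives have a fitted effect of over 50% in size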
In short: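 qHTS, human lymphoblastoid line, 2500 cells/well, complete medium. 24 h drug, 37 C. ATP-based luminescent readout; Hill-fit AC50.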

Chain of Cytochrome P450 3A4 (Homo sapiens) (P08684 whole entry, looked up): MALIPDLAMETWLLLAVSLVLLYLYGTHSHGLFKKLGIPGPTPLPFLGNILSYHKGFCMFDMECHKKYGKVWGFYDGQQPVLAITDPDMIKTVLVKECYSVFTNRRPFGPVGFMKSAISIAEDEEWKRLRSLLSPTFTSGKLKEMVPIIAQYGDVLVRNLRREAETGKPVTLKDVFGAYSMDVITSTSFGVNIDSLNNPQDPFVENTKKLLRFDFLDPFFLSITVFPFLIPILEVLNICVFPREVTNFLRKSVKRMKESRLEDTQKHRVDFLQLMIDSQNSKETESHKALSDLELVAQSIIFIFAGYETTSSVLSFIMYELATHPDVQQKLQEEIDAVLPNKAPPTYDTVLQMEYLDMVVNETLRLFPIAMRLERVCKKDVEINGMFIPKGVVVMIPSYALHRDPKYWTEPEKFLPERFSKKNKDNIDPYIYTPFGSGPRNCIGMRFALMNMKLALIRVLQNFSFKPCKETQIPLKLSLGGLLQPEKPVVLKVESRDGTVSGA

Cc1cccc2sc(N)nc12
inactive: caspase-3 activation [1] -0.691% | outcome [2] | caspase-3 activation [3] -0.522% | caspase-3 activation [4] 1.8% | outcome [5] | outcome [6] | Potency [7] | Potency [8] | Potency [9] | outcome [10] | outcome [11] | outcome [12] | outcome [13] | outcome [14] | Potency [15] | Potency [16] | Potency [17] | Potency [18] | Potency [19]

O=C(O)c1cccc([N+](=O)[O-])c1
inactive: caspase-3 activation [1] -1.42% | outcome [2] | caspase-3 activation [3] -0.0521% | caspase-3 activation [4] 2.38% | outcome [5] | outcome [6] | Potency [7] | Potency [8] | Potency [9] | outcome [10] | outcome [11] | outcome [12] | outcome [13] | outcome [14] | Potency [15] | Potency [16] | Potency [17] | Potency [18] | Potency [19]

Nc1cccc(S(=O)(=O)O)c1
inactive: caspase-3 activation [1] -0.0111% | outcome [2] | caspase-3 activation [3] -0.597% | caspase-3 activation [4] -1.89% | outcome [5] | outcome [6] | Potency [7] | Potency [8] | Potency [9] | outcome [10] | outcome [11] | outcome [12] | outcome [13] | outcome [14] | Potency [15] | Potency [16] | Potency [17] | Potency [18] | Potency [19]

C=Cc1ccc(C=C)cc1
inactive: caspase-3 activation [1] -0.657% | outcome [2] | caspase-3 activation [3] -0.942% | caspase-3 activation [4] 0.511% | outcome [5] | outcome [6] | Potency [7] | Potency [8] | Potency [9] | outcome [10] | outcome [11] | outcome [12] | outcome [13] | outcome [14] | Potency [16] | Potency [17] | Potency [18]

C1CCC2OC2C1 (configuration not stated)
inactive: caspase-3 activation [1] -0.0644% | outcome [2] | caspase-3 activation [3] -0.699% | caspase-3 activation [4] 1.05% | outcome [5] | outcome [6] | Potency [7] | Potency [8] | Potency [9] | outcome [10] | outcome [11] | outcome [12] | outcome [13] | outcome [14] | Potency [15] | Potency [16] | Potency [17] | Potency [18] | Potency [19]

CC(C)(C)OCC1CO1 (configuration not stated)
inactive: caspase-3 activation [1] 0.391% | outcome [2] | caspase-3 activation [3] 0.741% | caspase-3 activation [4] 2.04% | outcome [5] | outcome [6] | Potency [7] | Potency [8] | Potency [9] | outcome [10] | outcome [11] | outcome [12] | outcome [13] | outcome [14] | Potency [15] | Potency [16] | Potency [17] | Potency [18] | Potency [19]

O=C(Cl)c1cccc([N+](=O)[O-])c1
inactive: caspase-3 activation [1] -1.19% | outcome [2] | caspase-3 activation [3] 3.32% | caspase-3 activation [4] 0.786% | outcome [5] | outcome [6] | Potency [7] | Potency [8] | Potency [9] | outcome [10] | outcome [11] | outcome [12] | outcome [13] | outcome [14] | Potency [15] | Potency [16] | Potency [17] | Potency [18] | Potency [19]

CCC(C)(C)C(=O)O
inactive: caspase-3 activation [1] 0.0755% | outcome [2] | caspase-3 activation [3] 1.75% | caspase-3 activation [4] 1.52% | outcome [5] | outcome [6] | Potency [7] | Potency [8] | Potency [9] | outcome [10] | outcome [11] | outcome [12] | outcome [13] | outcome [14] | Potency [15] | Potency [16] | Potency [17] | Potency [18] | Potency [19]

O=[N+]([O-])c1cccc(Cl)c1
inactive: caspase-3 activation [1] -0.653% | outcome [2] | caspase-3 activation [3] 0.41% | caspase-3 activation [4] -2.38% | outcome [5] | outcome [6] | Potency [7] | Potency [8] | Potency [9] | outcome [10] | outcome [11] | outcome [12] | outcome [13] | outcome [14] | Potency [15] | Potency [16] | Potency [17] | Potency [18] | Potency [19]

C=CCCCCCCC=C
inactive: caspase-3 activation [1] 4.38% | outcome [2] | caspase-3 activation [3] 1.95% | caspase-3 activation [4] 5.13% | outcome [5] | outcome [6] | Potency [7] | Potency [8] | Potency [9] | outcome [10] | outcome [11] | outcome [12] | outcome [13] | outcome [14] | Potency [16] | Potency [17] | Potency [18] | Potency [19]

CC(C)=CCl
inactive: caspase-3 activation [1] 0.522% | outcome [2] | caspase-3 activation [3] -0.24% | caspase-3 activation [4] 1.55% | outcome [5] | outcome [6] | Potency [7] | Potency [8] | Potency [9] | outcome [10] | outcome [11] | outcome [12] | outcome [13] | Potency [15] | Potency [16] | Potency [17] | Potency [18] | Potency [19]

CCCC(C)CO (configuration not stated)
inactive: caspase-3 activation [1] 0.885% | outcome [2] | caspase-3 activation [3] 1.09% | caspase-3 activation [4] 1.12% | outcome [5] | outcome [6] | Potency [7] | Potency [8] | Potency [9] | outcome [10] | outcome [11] | outcome [12] | outcome [13] | Potency [15] | Potency [16] | Potency [17] | Potency [18] | Potency [19]

CCC1CO1 (configuration not stated)
inactive: caspase-3 activation [1] 0.872% | outcome [2] | caspase-3 activation [3] 2.93% | caspase-3 activation [4] -0.425% | outcome [5] | outcome [6] | Potency [7] | Potency [8] | Potency [9] | outcome [10] | outcome [11] | outcome [12] | outcome [13] | Potency [15] | Potency [16] | Potency [17] | Potency [18] | Potency [19]

CC(C)(C)c1ccc(OCC2CO2)cc1 (configuration not stated)
inactive: caspase-3 activation [1] 1.34% | outcome [2] | caspase-3 activation [3] 0.475% | caspase-3 activation [4] -2.1% | outcome [5] | outcome [6] | Potency [7] | Potency [8] | Potency [9] | outcome [10] | outcome [11] | outcome [12] | outcome [13] | Potency [15] | Potency [16] | Potency [17] | Potency [18] | Potency [19]

O=C(O[C@@H](C(=O)O)[C@@H](OC(=O)c1ccccc1)C(=O)O)c1ccccc1
inactive: caspase-3 activation [1] 0.793% | outcome [2] | caspase-3 activation [3] 0.201% | caspase-3 activation [4] -0.248% | outcome [5] | outcome [6] | Potency [7] | Potency [8] | Potency [9] | outcome [10] | outcome [11] | outcome [12] | outcome [13] | Potency [15] | Potency [16] | Potency [17] | Potency [18] | Potency [19]
